Source: ChEMBL document CHEMBL3988442, “University of Dundee, Small-Polar-MMV Screening Library” (2021)

Molecular target: T1, Aspartate--tRNA(Asp/Asn) ligase (Mycobacterium tuberculosis (strain ATCC 25618 / H37Rv)) (UniProt P9WFW3)
T1 sequence (whole entry): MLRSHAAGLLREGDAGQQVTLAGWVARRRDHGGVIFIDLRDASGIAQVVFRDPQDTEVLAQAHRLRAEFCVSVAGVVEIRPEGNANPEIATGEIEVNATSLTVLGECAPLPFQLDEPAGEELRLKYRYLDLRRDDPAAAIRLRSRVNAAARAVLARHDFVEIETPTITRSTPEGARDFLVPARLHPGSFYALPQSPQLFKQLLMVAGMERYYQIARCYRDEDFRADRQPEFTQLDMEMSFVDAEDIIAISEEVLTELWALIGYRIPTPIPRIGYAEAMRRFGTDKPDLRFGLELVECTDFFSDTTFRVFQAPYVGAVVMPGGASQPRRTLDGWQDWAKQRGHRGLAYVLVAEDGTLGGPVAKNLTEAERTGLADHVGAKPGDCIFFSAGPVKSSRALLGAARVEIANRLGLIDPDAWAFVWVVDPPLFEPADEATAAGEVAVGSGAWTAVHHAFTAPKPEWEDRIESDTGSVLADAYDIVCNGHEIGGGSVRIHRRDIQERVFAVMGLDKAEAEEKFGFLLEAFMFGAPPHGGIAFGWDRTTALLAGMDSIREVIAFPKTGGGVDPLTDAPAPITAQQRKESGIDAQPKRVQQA
Assay: Assay for Asp RNA synthetase-1 from Mycobacterium tuberculosis
Assay type: functional
Set-up: scale not given: in the data most compounds retested in dose-response had high values
Settings: 30 µM

In order of rising Percent Effect:
1. CC(C)c1n[nH]c(C(=O)Nc2ccnn2C(C)C)c1Br  -9.11%
2. CNS(=O)(=O)c1cccc(CNC(=O)c2c(C)oc(C)c2C)c1  -7.7%
3. CCOCCCn1c(NC(=O)c2scnc2C)nc2ccccc21  -5.62%
4. Cn1cc(CN2CCc3nc(-c4ccccn4)nc(O)c3C2)cn1  -5.28%
5. CCn1ccnc1CN1CCCN(C(=O)c2cc(Cl)c[nH]2)CC1  -5.23%
6. Cc1cnn(CC(C)NCc2nc(-c3ccco3)no2)c1 (stereo not given)  -4.9%
7. c1cc(C2CCCN2Cc2nnnn2C2CC2)cs1 (stereo not given)  -4.43%
8. CCc1noc(C2CCCCN2C(=O)c2ccoc2C)n1 (stereo not given)  -4.38%
9. O=C(c1ccncc1)N1CCCn2c(CN3CCCCC3)nnc2C1  -3.93%
10. CS(=O)(=O)N1CCOCC2(CCN(C(=O)c3cccnc3)CC2)C1  -2.76%
11. CCc1nnc(CN2CCN(C(=O)c3cc4ccccc4[nH]3)CC2)o1  -2.68%
12. Cc1cnn(CC2CCCCN2CCn2cncn2)c1 (stereo not given)  -2.34%
13. CN1CCN(C(=O)Cc2cccc(F)c2)Cc2cccnc21  -2.05%
14. O=C(CCNC(=O)c1ccccc1N1CCOCC1)NC1CCCC1  -1.94%
15. CCc1nc2n(n1)CC(NCc1nc(C)ccc1O)CC2 (stereo not given)  -1.83%
16. Cc1cnc(C(=O)N(CCN(C)C)Cc2ccc(Cl)cc2)cn1  -1.59%
17. CCn1cnnc1C1CCN(C(=O)c2cnc3ccccc3n2)CC1  -1.17%
18. CN1CCN(Cc2ccccc2CNC(=O)c2ccc(Br)cc2)CC1  -0.466%
19. Cc1nccn1CCCC(=O)N1CCC(Nc2cccnn2)CC1  -0.211%
20. Fc1cnc(N2C[C@H]3CCC[C@@]3(COc3ccccn3)C2)nc1  0.435%
21. COc1ccc(C)cc1NC(=O)Nc1cnc(N2CCN(C)CC2)nc1  0.539%
22. Cc1cccc(CN2C[C@@H]3CN(C(=O)NC(C)C)C[C@@H]3C2=O)c1  0.565%
23. CS(=O)(=O)CCSc1cccc(C#N)c1  0.641%
24. COc1cc(CCC(=O)NC2CC2)ccc1OCC(F)(F)F  1.01%
25. CCO[C@@H]1CO[C@@]2(CCCN(C(=O)COc3ccccc3OC)C2)C1  1.03%
26. Cc1csc(N2CCCN(C(=O)C(C)n3ccnc3)CC2)n1 (stereo not given)  1.2%
27. COc1ccc(CN2CCn3c(CNS(C)(=O)=O)nnc3C2)cc1  1.39%
28. Cn1ccnc1CN1CCN(c2ccc(C#N)cn2)CC1  1.72%
29. CN(C)CC(=O)N1C[C@H]2CCC[C@@]2(COc2ccccn2)C1  1.75%
30. CS(=O)(=O)N1CCC(Oc2ccc(C(=O)N3CCSCC3)cc2Cl)CC1  1.75%
31. C=Cn1ncc(CN2C[C@@H]3CCCN3C[C@H]2CCSC)c1C  1.89%
32. CS(=O)(=O)c1ccc(NC(=O)NCc2ccc3c(c2)CCC3)cn1  1.92%
33. Cc1noc(C)c1CNC(=O)N1CCC(CO)CC1  2.21%
34. O=C(Cn1cccnc1=O)NCCc1ccc2c(c1)OCCO2  2.57%
35. CC(C)c1ncc2c(n1)CN(Cc1nc(-c3ccoc3)no1)CC2  3.7%
36. CC(C)C(NC(=O)NCCNc1ccccn1)c1cccs1 (stereo not given)  7.74%
37. Cc1cc(C(=O)N2CCc3nnc(N)cc3C2)c(C)n1C1CC1  7.93%
38. CN1CCN(Cc2nc3ccccc3[nH]2)[C@H]2CS(=O)(=O)C[C@H]21  8.03%
39. c1cn2c(n1)CN(CC1CC1)CC(CN1CCOCC1)C2 (stereo not given)  11.1%
40. O=C1CO[C@@H]2CN(Cc3cccs3)C[C@H]2N1CC1CC1  12.1%
